Test: small-molecule binders of probe aInhba, primary screen, biochemical, small-molecule microarray, 635/667 nm fluorescence (AID 1148);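 note: score merges 667nm spot fluorescence with signal-to-noise for antibody binding to printed compounds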
Conditions: higher = more signal
With `O=C1O[C@@H](c2ccccc2)[C@@H](c2ccccc2)N2[C@@H](c3ccccc3OCCO)[C@]3(C(=O)Nc4ccccc43)[C@@H](C(=O)NC[C@H](O)c3ccccc3)[C@H]12` the composite z-score was -0.149. In the case of `COCCOC(=O)N1C(=O)[C@@]2(c3cc(C#CC4=CCCCC4)ccc31)[C@H](c1ccccc1OCCO)N1[C@H](c3ccccc3)[C@H](c3ccccc3)OC(=O)[C@H]1[C@@H]2C(=O)N1CCc2cc(OC)c(OC)cc2C1`, the composite z-score is reported as -0.305. Work on `Cc1ccc(S[C@]2(C(=O)NC3CC3)CC(=O)N(Cc3ccccc3Cl)[C@@H]2c2ccc(CO)cc2I)cc1` yielded a composite z-score of 0.0471. `CC(C)CN1C(=O)[C@@]2(Cc3ccccc31)c1ccccc1C(=O)N(Cc1ccccc1C(F)(F)F)[C@H]2c1ccc(CO)cc1` gave a composite z-score of -0.182. Compound `CCCN1C(=O)[C@]2(Cc3ccccc3)N=C(c3ccc(OCCCO)cc3)O[C@@H]2c2ccccc21` has a composite z-score of 0.872. Compound `C[C@]1(C(=O)NC2CC2)c2ccccc2C(=O)N(Cc2ccc(OC(F)(F)F)cc2)[C@H]1c1ccc(CO)cc1` has a composite z-score of 0.152. Compound `NC(=O)NCC#Cc1ccc2c(c1)[C@]1(C(=O)N2)[C@H](C(=O)O)[C@H]2C(=O)O[C@H](c3ccccc3)[C@H](c3ccccc3)N2[C@@H]1c1ccccc1OCCO` has a composite z-score of 0.374. Work on `Cc1ccc(S[C@]2(C(=O)NCCN3CCOCC3)CC(=O)N(Cc3ccccc3C(F)(F)F)[C@@H]2c2ccc(CO)cc2I)cc1` yielded a composite z-score of -0.157. `Cc1ccc(S[C@]2(C(=O)NCc3ccccc3)CC(=O)N(C(C)C)[C@@H]2c2ccc(CO)cc2I)cc1` showed a composite z-score of 0.0028. With `NC(=O)NCC#Cc1ccc2c(c1)[C@]1(C(=O)N2)[C@H](C(=O)Nc2nc3ccccc3s2)[C@H]2C(=O)O[C@H](c3ccccc3)[C@H](c3ccccc3)N2[C@@H]1c1ccc(O)cc1` the composite z-score was 0.806. With `O=C1NC(=O)C2C1C=CC(C(O)c1ccc(Br)cc1)N2Nc1ccccn1` (stereo not drawn) the composite z-score was 0.126. `[N-]=[N+]=Nc1ccccc1[C@H]1OC(c2ccc(OCCCO)cc2)=N[C@@]1(CCS(=O)(=O)c1ccccc1)C(=O)N1CCCCC1` showed a composite z-score of 0.153. With `CC(C)C(CO)N1C(=O)[C@]2(C)C3C(=O)OCCC/C=C\[C@H]3OC23C=CCN(c2ccc(Cl)cc2)C(=O)[C@@H]13` (stereo partly drawn) the composite z-score was -0.128. In the case of `C=C[C@@H](C)[C@H](OC(=O)Nc1ccc(SC)cc1)c1ccc(OCCO)cc1`, the composite z-score is reported as -0.259. For `[N-]=[N+]=NCc1ccccc1C[C@@]1(C(=O)NCCN2CCOCC2)N=C(c2ccc(OCCCO)cc2)O[C@@H]1c1ccccc1N=[N+]=[N-]`, the composite z-score was 0.0906. Compound `CC(=O)N1Cc2ccccc2C[C@]2(N=C(c3ccc(OCCCO)cc3)O[C@@H]2c2ccccc2)C1=O` has a composite z-score of 0.12. Work on `O=C1c2ccccc2[C@](Cc2ccccc2I)(C(=O)NCCN2CCOCC2)[C@H](c2ccc(CO)cc2)N1Cc1ccccc1` yielded a composite z-score of 0.444. In the case of `Cc1ccc(S[C@]2(C(=O)NC(C)C)CC(=O)N(Cc3ccccc3C(F)(F)F)[C@@H]2c2ccc(CO)cc2I)cc1`, the composite z-score is reported as -0.239. In the case of `CCOC(=O)[C@H]1C/C=C/C[C@H](C(=O)OCC)C(=O)O[C@H]2[C@@H](OC)O[C@H](CO)[C@@H](OC(=O)Nc3ccc(OC)cc3)[C@@H]2OC1=O`, the composite z-score is reported as 0.134. For `C[C@]1(C(=O)NCCN2CCOCC2)c2ccccc2C(=O)N(Cc2ccc(OC(F)(F)F)cc2)[C@H]1c1ccc(CO)cc1`, the composite z-score was -0.101. With `C=CC[C@]1(C(=O)N(C)C)N=C(c2ccc(OCCCO)cc2)O[C@H]1c1ccccc1N=[N+]=[N-]` the composite z-score was -0.0136. Compound `COc1ccc([Si](C)(C)[C@H]2[C@H](CCO)O[C@@]3(C(=O)N(Cc4cccc(N5CCCCC5=O)c4)c4ccccc43)[C@@H]2C)cc1` has a composite z-score of -0.116. With `C=CC[C@H](OC(=O)Nc1ccc(OC)cc1)c1ccc(O)c2ccccc12` the composite z-score was 0.0275. With `CC(C)N1CC=CC23O[C@@H]4C=CCOC(=O)[C@@H]4[C@H]2C(=O)N(C(C)CO)[C@@H]3C1=O` (stereo partly drawn) the composite z-score was -0.161. In the case of `COCCOC(=O)N1C(=O)[C@@]2(c3cc(C#CCNC(N)=O)ccc31)[C@H](C(=O)N1CCCCCCC1)[C@H]1C(=O)O[C@H](c3ccccc3)[C@H](c3ccccc3)N1[C@@H]2c1ccc(O)cc1`, the composite z-score is reported as -0.101. `COc1ccc(C(O)C2C=CC3C(=O)N(c4ccccc4)C(=O)C3N2Nc2ccccc2)cc1OCc1ccccc1` (stereo not drawn) showed a composite z-score of 0.185. `C=CC[C@@H](OC(=O)Nc1ccc(OC)cc1)c1ccc(OCCO)cc1` gave a composite z-score of -0.237. In the case of `O=C1O[C@@H](c2ccccc2)[C@@H](c2ccccc2)N2[C@@H](c3ccc(O)cc3)[C@]3(C(=O)Nc4ccccc43)[C@@H](C(=O)Nc3nc4ccccc4s3)[C@H]12`, the composite z-score is reported as -0.128.
